Laboratory results: PubChem BioAssay

Experiments:
PEG-3 [1] = molecular target: PEG-3 (UniProt Q6IN02); assay: Peg3 promoter luciferase inhibitors, potency, dose response, cell-based, HeLa, CREF/GAPDH counter-screen panel (AID 624167); conditions: CREF/GAPDH counter-screens; HeLa PEG-Prom luciferase reporter, overnight, run 1, dose range 1, at 100 µM (top of the series) unless noted
PEG-3 [2] = molecular target: PEG-3 (UniProt Q6IN02); assay: as above; conditions: CREF/GAPDH counter-screens; HeLa PEG-Prom luciferase reporter, overnight, run 2, dose range 1, at 100 µM (top of the series) unless noted
Rat fibroblasts (CREF) [3] = assay: as above; conditions: CREF/GAPDH counter-screens; run 1, dose range 1, at 100 µM (top of the series)
Rat fibroblasts (CREF) [4] = assay: as above; conditions: CREF/GAPDH counter-screens; run 2, dose range 1, at 100 µM (top of the series)
[5] = inhibitors of PAF-induced NFkB signaling in CF airway cells, dose response, cell-based, uHTS hits, panel, cytotoxicity readout (AID 624344); conditions: CF bronchial epithelial cells, PAF-induced NFkB reporter inhibition, with PAF, run 1; at 79 µM (top of the series) unless noted
[6] = as above; conditions: CF bronchial epithelial cells, PAF-induced NFkB reporter inhibition, with PAF, run 2; at 79 µM (top of the series) unless noted
[7] = molecular target: Tumor necrosis factor receptor superfamily member 10B (Homo sapiens) (UniProt O14763); assay: caspase-8 TRAIL sensitization, hit retest, confirmation, cell-based, NB7+caspase-8, with/without TRAIL, luminescence panel (AID 651596); conditions: NB7 neuroblastoma + caspase-8, TRAIL sensitization, luminescence viability, with TRAIL, mean of runs, at 10 µM, stronger effect = higher value
[8] = as above; conditions: NB7 neuroblastoma + caspase-8, without TRAIL, luminescence viability, without TRAIL, mean of runs, at 10 µM

Sequence of PEG-3 (Q6IN02 whole entry, looked up): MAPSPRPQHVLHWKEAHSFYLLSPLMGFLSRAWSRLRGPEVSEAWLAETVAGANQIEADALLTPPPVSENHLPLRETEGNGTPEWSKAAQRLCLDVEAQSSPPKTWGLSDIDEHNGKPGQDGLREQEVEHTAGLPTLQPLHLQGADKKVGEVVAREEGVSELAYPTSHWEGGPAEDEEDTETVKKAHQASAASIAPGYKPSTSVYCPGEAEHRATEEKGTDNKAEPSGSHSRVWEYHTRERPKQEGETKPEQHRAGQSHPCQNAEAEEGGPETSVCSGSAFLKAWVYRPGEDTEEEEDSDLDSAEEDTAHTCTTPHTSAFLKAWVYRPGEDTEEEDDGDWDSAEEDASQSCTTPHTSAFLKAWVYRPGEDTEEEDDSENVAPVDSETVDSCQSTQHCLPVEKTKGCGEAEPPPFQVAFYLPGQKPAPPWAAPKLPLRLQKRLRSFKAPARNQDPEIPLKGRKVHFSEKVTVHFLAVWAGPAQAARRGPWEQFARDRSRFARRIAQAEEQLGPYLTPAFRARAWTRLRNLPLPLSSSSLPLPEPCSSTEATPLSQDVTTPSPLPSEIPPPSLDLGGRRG
Sequence of Tumor necrosis factor receptor superfamily member 10B (Homo sapiens) (O14763 whole entry, looked up): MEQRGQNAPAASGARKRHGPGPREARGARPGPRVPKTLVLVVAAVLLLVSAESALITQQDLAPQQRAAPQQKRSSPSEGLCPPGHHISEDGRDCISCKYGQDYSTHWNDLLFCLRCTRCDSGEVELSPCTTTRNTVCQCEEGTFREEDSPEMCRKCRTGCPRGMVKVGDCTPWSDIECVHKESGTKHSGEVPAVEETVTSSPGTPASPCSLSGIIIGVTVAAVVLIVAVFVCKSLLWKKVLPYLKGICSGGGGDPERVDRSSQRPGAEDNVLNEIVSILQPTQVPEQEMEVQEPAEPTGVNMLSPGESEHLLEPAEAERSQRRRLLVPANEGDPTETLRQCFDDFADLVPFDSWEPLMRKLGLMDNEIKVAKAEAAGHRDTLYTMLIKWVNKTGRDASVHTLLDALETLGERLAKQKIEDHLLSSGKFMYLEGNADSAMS

Compound | inhibition (PEG-3 [1]) [%] | inhibition (PEG-3 [2]) | inhibition (Rat fibroblasts (CREF) [3]) [%] | inhibition (Rat fibroblasts (CREF) [4]) [%] | inhibition [5] [%] | inhibition [6] [%] | activity [7] [%] | activity [8] [%]
COc1cccc(/C=N/NC(=O)c2ccc(-c3ccccc3)cc2)c1O | 81 | 79.7% | 69.8 | 67.6 | – | – | – | –
COC(=O)c1c(N)sc(C(=O)NCCc2ccccc2)c1C | 101 | 102% | 93.6 | 92.9 | – | – | – | –
N=c1n(CC(=O)c2ccc([N+](=O)[O-])cc2)c2ccccc2n1Cc1ccc(Cl)cc1 | 99.6 | 101% | 99.2 | 99.4 | – | – | – | –
Cc1ccc(-n2c(N)c(C(=O)Nc3c(C)n(C)n(-c4ccccc4)c3=O)c3nc4ccccc4nc32)cc1 | 52.5 | 62.7% | 89.4 | 83.7 | – | – | – | –
CN[C@H]1C[C@H]2c3[nH]c4ccc(-c5ccc(OC)cc5)cc4c3CCN2C(=O)[C@H]1[C@H](C)O | 102 | 98.8% | 96 | 99.6 | – | – | – | –
O=C(/C=C/c1ccccc1)Nc1cccc(C(=O)O)c1 | 99 | 97.4% | 96.8 | 95.7 | – | – | – | –
O=C(Nc1cc(S(=O)(=O)N2CCOCC2)ccc1Cl)c1cc([N+](=O)[O-])ccc1Cl | 98.9 | 98.9% | 85.8 | 98.1 | – | – | – | –
O=[N+]([O-])c1ccc(-c2ccc(/C=N/Nc3nc(NCc4ccccc4)nc(N4CCOCC4)n3)o2)cc1 | 99.5 | 91.5% | 97.5 | 96.9 | – | – | – | –
O=C(NCCc1ccccc1)c1ccc2c(c1)OCO2 | 86.2 | 97.8% | 93.9 | 93.7 | – | – | – | –
O=c1cc(-c2ccc(O)cc2)oc2ccc3ccccc3c12 | 99.4 | 101% | 98.1 | 97.1 | – | – | – | –
CN(C)c1ccc(/C=C/c2ccc3ccccc3n2)cc1 | 96.6 | 96% | 96.6 | 95.8 | – | – | – | –
COc1ccc(C(=O)Nc2nc3ccccc3s2)c(OC)c1 | 101 | 98.8% | 97.3 | 97.7 | – | – | – | –
CN(C)c1ccc(/C=C/c2nc3ccccc3s2)cc1 | 94.8 | 89.3% | 96.6 | 94.9 | – | – | – | –
COc1ccc(NC(=O)c2cc(-c3ccccn3)nc3ccccc23)cc1S(=O)(=O)N(C)C | 56.4 | 61.2% | -4.8 | -6.75 | – | – | – | –
CCOc1ccc(NC(=O)Nc2cccc(C(=O)O)c2)cc1 | 98 | 94.6% | 91.9 | 94.1 | – | – | – | –
Cc1cccc(C)c1NC(=O)c1nc(S(=O)(=O)Cc2ccccc2)ncc1Cl | 102 | 101% | 99.2 | 99 | – | – | – | –

Compound | inhibition (PEG-3 [1]) [%] | inhibition (PEG-3 [2]) | inhibition (Rat fibroblasts (CREF) [3]) [%] | inhibition (Rat fibroblasts (CREF) [4]) [%] | inhibition [5] [%] | inhibition [6] [%] | activity [7] [%] | activity [8] [%]
CC1CC(C)C(=O)C(C(CC2CC(=O)NC(=O)C2)OC(=O)CC(=O)c2ccccc2)C1 (stereo not given) | 72.4 | 85.5% | 44.6 | 23.7 | – | – | – | –
COc1cccc(OC)c1C(=O)Nc1cc(C)nn1-c1nc2ccccc2[nH]1 | 37.6 | 65.1% | 2.09 | 12.6 | 111 | 101 | – | –
CCOc1cccc(/C=N/NC(=S)Nc2cc(S(=O)(=O)N3CCOCC3)ccc2N2CCOCC2)c1O | 70.7 | 50.5% | 26.2 | 48.3 | – | – | – | –
CN(C)CCCN(C(=O)c1ccc(S(=O)(=O)N2CCc3ccccc3C2)cc1)c1nc2ccc(F)cc2s1 | 102 | 98.9% | 99 | 98.9 | – | – | 48.5 | 17.1
C(=Cc1cnc2ccccc2n1)c1ccc2c(c1)OCO2 | 94.6 | 98.4% | 95.9 | 95.7 | – | – | 92.9 | 92.6
CCc1ccc(C(=O)Nc2nc3ccccc3[nH]2)cc1 | 95.9 | 97.2% | 98.4 | 98.5 | – | – | 98.2 | 98.5
CN(C)CC1CCC/C(=C\c2ccc(OC(=O)c3ccc(Cl)cc3)cc2)C1=O (stereo not given) | 97.7 | 99% | 51.4 | -21.7 | – | – | – | –
Cc1ccsc1/C=N/Nc1cccc(C(=O)O)c1 | 98.1 | 88.9% | 51.5 | 42.9 | – | – | – | –
COCCn1c(C)cc(C(=O)CSc2nnc(C)s2)c1C | 96.1 | 94.9% | 90.8 | 90.7 | – | – | 53.5 | 49
CCCSc1ccc2nc(-c3ccccc3)cn2c1 | 98.4 | 98.8% | 92.4 | 95.7 | – | – | – | –
O=c1c2ccccc2sc2nc(CCl)nn12 | 102 | 102% | -2.66 | 33.8 | – | – | – | –
CC(C)CC(=NNC(=O)c1ccncc1)c1cc(Cl)ccc1O | 76.9 | 93.6% [run 2, dose range 1, at 50 µM] | 73.9 | 81.7 | – | – | – | –
CC(=O)Nc1ccc(NC(=O)c2nc(S(=O)(=O)Cc3cccc(C)c3)ncc2Cl)cc1 | 102 | 97.4% | 100 | 100 | 76.1 | 85.4 | 56.4 | 99.4
O=C(O)c1cccc(COc2ccccc2Cl)c1 | 96.7 | 87.5% | 97 | 72.1 | – | – | – | –
NC(C(=O)O)C1ON=C(Cl)C1O (stereo not given) | 41.4 | 43.8% | -3.88 | 9.67 | – | – | 82.5 | 88.3
